Screens deposited in PubChem BioAssay by The Scripps Research Institute Molecular Screening Center.
Shown are actives, neighbours in structure and some others; about 2.3% of the full set was active somewhere.
CHRM1 PAM: human CHRM1 positive allosteric modulation; CHO-K1 hM1, Fluo-8 calcium fluorescence, ACh EC20; 0% = ACh EC20, 100% = maximal ACh; hit rate 0.088% among 360,000; P11229; activation, % at 3 µM; in the data active = activation above about 19%, passing the limit was not always enough
Target sequence (P11229 whole entry, looked up): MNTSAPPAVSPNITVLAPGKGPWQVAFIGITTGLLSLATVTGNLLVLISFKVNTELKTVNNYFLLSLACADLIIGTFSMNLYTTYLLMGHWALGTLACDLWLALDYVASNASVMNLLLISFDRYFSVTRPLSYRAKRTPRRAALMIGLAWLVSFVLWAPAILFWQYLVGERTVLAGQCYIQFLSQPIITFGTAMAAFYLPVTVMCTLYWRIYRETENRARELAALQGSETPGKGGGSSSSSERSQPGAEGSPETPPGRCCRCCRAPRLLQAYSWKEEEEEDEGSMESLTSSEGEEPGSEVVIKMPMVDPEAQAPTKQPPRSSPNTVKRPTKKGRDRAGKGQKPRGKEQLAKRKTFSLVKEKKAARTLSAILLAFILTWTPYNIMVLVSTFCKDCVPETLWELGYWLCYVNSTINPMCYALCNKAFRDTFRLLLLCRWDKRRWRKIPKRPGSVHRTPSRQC
CHO-K1 Ca PAM: nonselective activator or artifact in parental CHO-K1 calcium assay; ATP EC20, Fluo-8 calcium fluorescence; 0% at ATP EC20, 100% at ATP max; activation, % at 3 µM; hit rate 0.02% among 360,000; AID 602247;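 active = activation above the run cutoff, the mean activation of all test compounds plus 3 SD, cut at about 40% in these data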;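 also: peak over basal fluorescence ratio in a 140 s read after ATP addition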
CHO-K1 Ca antag: nonselective inhibitor or artifact in parental CHO-K1 cells; hit rate 0.6% among 360,000; ATP-induced calcium, Fluo-8 fluorescence; AID 602250; inhibition, % at 3 µM;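 active = inhibition above a per-plate cutoff, the plate's mean sample inhibition plus 3 SD, cut at about 24% in these data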;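 also: 0% = DMSO plus EC80 ATP and 100% = DMSO alone without ATP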
CHRM1 antagonist: human CHRM1 antagonism | P11229 | CHO-K1 hM1, Fluo-8 calcium fluorescence, ACh EC80 antagonist | inhibition, % at 3 µM | hit rate 1.3% among 360,000 | AID 588852;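 active = percent inhibition above its own plate's cutoff, namely the mean of that plate's compound wells plus 3 SD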;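 also: peak over basal fluorescence ratio during 140 s after agonist addition; 0% = ACh EC80 plus DMSO and 100% = DMSO alone without agonist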
CHRM1 agonist: activates human CHRM1 receptor; P11229; CHO-K1 hM1, Fluo-8 calcium fluorescence, agonist mode; 0% DMSO, 100% acetylcholine EC100; activation, % at 3 µM; hit rate 0.33% among 360,000; AID 588814;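 active = activation above the run's mean compound activation plus 3 SD, cut at about 16% in these data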;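 also: peak over basal fluorescence ratio within a 140 s kinetic read after compound addition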
M1 ag parental: nonselective activator or artifact in parental CHO-K1 cells | Fluo-8 calcium fluorescence; scaled to maximal ATP response, vehicle zero | activation, % at 3 µM | hit rate 0.48% among 360,000; in the data active = activation above about 15%;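 also: untransfected CHO-K1 host cells lacking M1 receptor as counterscreen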
Active calls of the source: *; / = not tested or not shown; ! = repeats disagree.

SMILES	CHRM1 PAM	CHO-K1 Ca PAM	CHO-K1 Ca antag	CHRM1 antagonist	CHRM1 agonist	M1 ag parental
NC(=O)c1nsc(C(=O)N(c2cccc(F)c2)C(C(=O)NCC2CCCO2)c2cccs2)c1N (centres undefined)	-7	19	4	9	-6	16*
Cc1cc(S(=O)(=O)NCCCN2CCOCC2)c(C)cc1Cl	11	17	4	-15	-5	4
COc1ccccc1CCC(=O)OCC(=O)c1c(N)n(CC(C)C)c(=O)n(C)c1=O	-14	-7	14	31	1	17*
CCCN(C(=O)CCOc1ccc(C(C)(C)C)cc1)c1c(N)n(Cc2ccccc2)c(=O)[nH]c1=O	7	9	19	-1	2	0
Cc1ccccc1C(OCCN(C(C)C)C(C)C)c1ccccc1 (centres undefined)	-27	8	1	101*	-14	0
COc1ccc(NC2=NCC(Cc3ccc(Br)cc3)S2)cc1 (centres undefined)	-26	23	-4	79*	-10	9
COCCNC(=O)C1(C)CCCN(CC(=O)c2ccc(OC)cc2)C1 (centres undefined)	5	-2	-2	-7	1	0
Cc1cc(C)c(C)c(OCCN2CCOCC2)c1	4	16	-14	-13	-8	1
CCOc1ccc(C(=O)NCC(=O)OCc2cc([N+](=O)[O-])cc3c2OCOC3)cc1OCC	7	16	-4	-8	-8	1
COCC1CCCN(C(=O)c2ccc3nc(Cc4cccc(Cl)c4)oc3c2)C1 (centres undefined)	1	-1	-4	-9	2	4
NC(=S)NN=C1Cc2cccc3cccc1c23	8	16	-15	-12	-2	0
O=C(NCCCN1CCCC1=O)C1CCN(S(=O)(=O)c2ccc(Cl)cc2)CC1	6	-4	0	-5	-5	0
Cc1ccc(OCCOCCNC(C)C)c(Br)c1	-1	20	-8	-28	-6	0
OC(C#Cc1ccccc1)(c1ccccc1)c1ccccc1	12	16	-18	-31	-6	0
CCCN(CCC)CCCNC(=O)C1CCC(CNS(=O)(=O)c2cccc3nsnc23)CC1 (centres undefined)	-19	23	2	51*	-6	0
CCN(CC)C(=O)C1=C(C)N(Cc2ccc(F)cc2)C(=O)C(CC(=O)NCCCCc2ccccc2)C1 (centres undefined)	12	22	-17	-17	15	1
O=C(CN1CCCCCC1)NN(Cc1ccccc1)c1ccccc1	-23	17	1	56*	-8	1
CCOC1CCCc2oc(-c3ccc(OC)cc3)c(C#CCCO)c21 (centres undefined)	/	11	-2	/	/	0
CCCOc1ccc(OCCN2CCCC(C)C2)cc1 (centres undefined)	-23	23	-13	28*	-7	1
Fc1ccc(-[n+]2nc(Nc3ccccc3)sc2-c2c3ccccc3cc3ccccc23)cc1	-8	15	-7	26	19*	3
CN(C)c1ccc(NC(=O)c2sc(SCC(=O)Nc3nccs3)nc2N)cc1	-20	3	8	24*	2	7
O=C1C=C(N2CCCCCC2)C(=O)N1c1ccc(Cl)cc1	-32	-1	-12	81*	-8	1
CCOc1ccc(OCc2ccc(C(=O)N3N=C(C(F)F)CC3(O)C(F)F)o2)cc1 (centres undefined)	-6	9	-6	9	-7	2
Cc1cccc(N2C(=O)CC(N3CCN(Cc4ccc5c(c4)OCO5)CC3)C2=O)c1 (centres undefined)	-13	-5	20	35*	-6	0
CCOC(=O)C1CCCN(C(=O)Cn2ncc3c([nH]c4ccccc43)c2=O)C1 (centres undefined)	0	4	-11	-4	-1	2
SMILES	CHRM1 PAM	CHO-K1 Ca PAM	CHO-K1 Ca antag	CHRM1 antagonist	CHRM1 agonist	M1 ag parental
O=C(NC(=S)NNC(=O)c1ccccc1O)c1ccccc1	-7	20	-15	1	24*	10
Cc1ccc(-c2c(C(=O)N/N=C/c3ccco3)nnn2-c2nonc2N)cc1	-3	28	-7	9	7	16*
COc1ccc(/C=C(\NC(=O)c2ccc(C)cc2)C(=O)Nc2ccc(C(=O)O)cc2)cc1	5	-2	4	1	-5	0
C#Cc1cccc(NC(=O)c2ccc3c(c2)C(=O)N(Cc2cccnc2)C3=O)c1	-11	-9	6	34*	2	15
CC(C)(C)Cc1c(-c2ccc(Br)cc2)nc2ccc(Cl)cn12	-18	16	-15	26*	3	0
CCc1ccc(NC(=O)Nc2ccc3c(c2)N(C)C(=O)CS3)cc1	-23	6	16	28	1	11
CCC(=O)Nc1nc(-c2ccc3c(c2)CC(C)N3S(C)(=O)=O)cs1 (centres undefined)	-1	11	0	-2	-5	4
Cc1cccc(OCC(=O)Nc2ccc(N3CCN(C(=O)c4ccco4)CC3)cc2)c1	-18	-17	29*	14	4	16*
CNC(=O)c1c(NC(=O)c2ccc(N3C(=O)CCC3=O)cc2)sc2c1CCC(C)C2 (centres undefined)	0	-15	3	3	-4	1
CCC1=Nc2cc(C(=O)O)ccc2Sc2ccc(Cl)cc21	1	9	5	12	-3	0
O=C1CC(c2ccc(O)c(O)c2)Oc2cc(O)cc(O)c21 (centres undefined)	15	-12	12	-11	2	0
CCOc1cccc(CN2CCCC(C(=O)Nc3cccc(-n4cccn4)c3)C2)c1 (centres undefined)	-4	-5	5	5	-5	3
CC(C)c1ccc(NC(=O)C[n+]2ccn(C3=C([O-])c4ccccc4C3=O)c2)cc1	-8	-5	-3	8	-6	18*
O=C(NCCc1ccccc1)C(=O)c1cn(CC(=O)N2CCCC2)c2ccccc12	7	-10	24*	-8	-4	1
NC(=O)CSc1nc2ccccc2n1Cc1ccccc1	14	17	0	-12	-8	22*
COc1ccc(S(=O)(=O)N2CCN(C(=O)c3ccc(=O)[nH]n3)CC2)cc1OC	7	3	8	-2	1	16*
CCN(c1ccccc1)S(=O)(=O)c1cc(C(=O)NCC(c2ccc(OC)cc2)N(C)C)ccc1C (centres undefined)	-10	15	-16	55*	36*	2
CNS(=O)(=O)c1cccc(C(=O)OCc2cc(=O)oc3c(C)c(O)ccc23)c1	-7	12	-8	2	1	15*
CN(CC(=O)Nc1ccc(Cl)c(C(F)(F)F)c1)C(=O)c1ccc2c(c1)NC(=O)CS2	14	-4	-10	2	-8	3
COC(=O)c1cccc(C23CC4(C2)[C@H](CN(C)[C@@H]4c2ccccc2)C3c2ccccc2)c1 (some centres undefined)	-39	1	-12	64*	-14	-1
